# Results: PubChem BioAssay (NCI)
# About 83,000 compounds went through this panel and 20% of them were active in at least one assay; those are over-represented in the sample as a whole.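 The test compound was applied at a single concentration to cells in 96-well plates for 48 hours, and percent growth was recorded.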 The source made the active and inactive calls. Rule for the calls: active = growth percent below 10; inactive = the rest.
# Assays:
# Test in all cases: NCI-60 one-dose screen, 48 h (100 = growth as untreated, 0 = no growth, -100 = all killed)
# Conditions in all cases: 10 µM unless noted
# SR leukemia = tested on: SR leukemia
# RPMI-8226 leukemia = tested on: RPMI-8226 leukemia
# OVCAR-8 ovarian = tested on: OVCAR-8 ovarian
# OVCAR-5 ovarian = tested on: OVCAR-5 ovarian
# OVCAR-4 ovarian = tested on: OVCAR-4 ovarian
# SK-OV-3 ovarian = tested on: SK-OV-3 ovarian
# IGROV1 ovarian = tested on: IGROV1 ovarian
# OVCAR-3 ovarian = tested on: OVCAR-3 ovarian
# HS 578T breast = tested on: HS 578T breast
# NCI/ADR-RES ovarian = tested on: NCI/ADR-RES ovarian
SMILES,growth (SR leukemia),growth (RPMI-8226 leukemia),growth (OVCAR-8 ovarian),growth (OVCAR-5 ovarian),growth (OVCAR-4 ovarian),growth (SK-OV-3 ovarian),growth (IGROV1 ovarian),growth (OVCAR-3 ovarian),growth (HS 578T breast),growth (NCI/ADR-RES ovarian)
O=C(Nc1ncc(Cc2ccccc2)s1)c1ccc2c(c1)OCCCO2,7.17% (active),14.3% (inactive),44.9% (inactive),47.6% (inactive),52.3% (inactive),55.2% (inactive),41.1% (inactive),-10.5% (active),49.7% (inactive),–
CCN(CC)CCCOc1ccc2ncnc(Nc3ccc(Oc4cccc(C(F)(F)F)c4)c(Cl)c3)c2c1,-3.44% (active),-29.8% (active),16.9% (inactive),5.73% (active),7.23% (active),13.4% (inactive),-52.6% (active),-34.8% (active),-32.8% (active),2.21% (active)
O=C(NC1CC(F)C1)c1cc2cccnc2n1-c1ccc(Cl)c(Cl)c1 (stereo unspecified),104% (inactive),95.6% (inactive),95.4% (inactive),94.8% (inactive),95.4% (inactive),104% (inactive),86.7% (inactive),102% (inactive),99.2% (inactive),–
C=C(CNCCO)[C@@H]1CC[C@]2(CO)CC[C@]3(C)[C@H](CC[C@@H]4[C@@]5(C)CCC(N)C(C)(C)[C@@H]5CC[C@]43C)[C@@H]12 (stereo partly specified),-23.1% (active),-35.3% (active),36.8% (inactive),81.6% (inactive),64.6% (inactive),95.2% (inactive),65.3% (inactive),69.4% (inactive),51% (inactive),94.8% (inactive)
O=C(Nc1ccccc1O)c1ccc(CNC(=O)c2ccsc2Nc2ccnc(C(F)(F)F)c2)cc1,22% (inactive),-1.09% (active),18.4% (inactive),44.3% (inactive),47.3% (inactive),49.1% (inactive),31.9% (inactive),21.6% (inactive),4.47% (active),–
Nc1nc(N)c(N=Nc2ccccc2)c(-c2ccccc2)n1,38.7% (inactive),62.5% (inactive),77.5% (inactive),56.9% (inactive),66.4% (inactive),50.6% (inactive),15.3% (inactive),67.2% (inactive),3.4% (active),–
COC(=O)CC[C@@H]1O[C@@H](c2ccc(F)cc2)[C@@H](O)[C@H]1O,96.6% (inactive),101% (inactive),112% (inactive),90.2% (inactive),115% (inactive),101% (inactive),113% (inactive),104% (inactive),94.1% (inactive),104% (inactive)
C=CC(=O)Nc1ccc(Oc2nccc(Nc3nnc(-c4ccc(C)cc4)s3)n2)cc1,36.2% (inactive),61.8% (inactive),81.4% (inactive),105% (inactive),99% (inactive),78% (inactive),62.5% (inactive),43% (inactive),67.4% (inactive),–
CN1CCN(c2ccc(NC(=O)c3cncnc3Nc3ccc(OCc4cccc(F)c4)c(Cl)c3)cc2)CC1,14.9% (inactive),70.2% (inactive),76.7% (inactive),76.3% (inactive),72.1% (inactive),103% (inactive),91.6% (inactive),81.7% (inactive),75% (inactive),–
C=CCC(CCCC)(C(=O)OCC)C(=O)OCC,95.9% (inactive),94.8% (inactive),102% (inactive),106% (inactive),116% (inactive),117% (inactive),119% (inactive),118% (inactive),127% (inactive),–
COc1ccc(C[n+]2c3ccccc3n3c4ccc(N)cc4ccc32)c(OC)c1OC,41.2% (inactive),15.1% (inactive),46.8% (inactive),99.6% (inactive),55.5% (inactive),70% (inactive),73.9% (inactive),50.9% (inactive),43.5% (inactive),–
N#Cc1nc(-c2ccccc2)oc1S(=O)(=O)N1CCN(c2ccc(F)cc2)CC1,-20.3% (active),36% (inactive),63.1% (inactive),102% (inactive),107% (inactive),109% (inactive),45.6% (inactive),51.9% (inactive),103% (inactive),–
CCCCCCCCCCCCCCCCCC1=NC(C)(C)CN1CC(C)O (stereo unspecified),-13.6% (active),78.8% (inactive),46.5% (inactive),89.4% (inactive),94.4% (inactive),80.9% (inactive),66.1% (inactive),46.6% (inactive),107% (inactive),69.9% (inactive)
CCOC(=O)C#Cc1c(C(=O)OCC)nnn1Cc1ccc(C(F)(F)F)cc1,-1.42% (active),7.43% (active),69% (inactive),91.2% (inactive),67.1% (inactive),99.7% (inactive),81.8% (inactive),13.6% (inactive),113% (inactive),97.1% (inactive)
C#CCNC(=O)[C@]1(C)CCC[C@@]2(C)[C@H]1CC=C1C=C(C(C)C)CC[C@@H]12,105% (inactive),103% (inactive),113% (inactive),113% (inactive),101% (inactive),104% (inactive),99.3% (inactive),106% (inactive),106% (inactive),104% (inactive)
O=C(C1=Cc2cc3ccccc3n2Cc2cnnn21)c1ccc(O)cc1,35.1% (inactive),63.8% (inactive),64.8% (inactive),91.2% (inactive),81.3% (inactive),74.5% (inactive),41.1% (inactive),20.6% (inactive),49.4% (inactive),37.2% (inactive)
Cc1ccc(S(=O)(=O)N2CCC(=O)c3ccccc32)cc1,39.1% (inactive),106% (inactive),103% (inactive),91% (inactive),99.3% (inactive),62.2% (inactive),85.2% (inactive),63.4% (inactive),71.7% (inactive),72.6% (inactive)
CCCCNc1nnc2n(Cc3ccccc3)c(=O)c3c4c(sc3n12)CCCC4,9.01% (active),34.4% (inactive),46.2% (inactive),106% (inactive),71.7% (inactive),62.5% (inactive),46.7% (inactive),49.2% (inactive),71.5% (inactive),55.7% (inactive)
O=C(NC(Cc1nnc2n(Cc3ccccc3)c(=O)c3c4c(sc3n12)CCCC4)c1ccccc1)c1ccccc1 (stereo unspecified),104% (inactive),123% (inactive),77.1% (inactive),86.7% (inactive),103% (inactive),110% (inactive),54.9% (inactive),107% (inactive),101% (inactive),87.9% (inactive)
CCc1ccc(CCC(=O)Nc2ncc(Cc3ccccc3)s2)o1,22.6% (inactive),29.4% (inactive),28.4% (inactive),38.9% (inactive),61.5% (inactive),34.4% (inactive),35.6% (inactive),-11.2% (active),9.99% (active),12.7% (inactive)
COc1cc(/C=C/C(=O)c2ccc(-n3cc(CN4CCN(c5cc6c(cc5F)c(=O)c(C(=O)O)cn6C5CC5)CC4)nn3)cc2)ccc1O,14.1% (inactive),-14.6% (active),42.7% (inactive),84.7% (inactive),62.9% (inactive),72.3% (inactive),51.8% (inactive),57.3% (inactive),73.7% (inactive),94.2% (inactive)
CCN1C(=O)N(CC)C2C1NC(=S)N2/N=C/c1ccc(C(F)(F)F)cc1 (stereo unspecified),28.4% (inactive),76.8% (inactive),86.8% (inactive),81.3% (inactive),72.7% (inactive),79% (inactive),60.6% (inactive),64.8% (inactive),66.2% (inactive),69.5% (inactive)
Cc1ccc(-c2csc(NC(=O)c3ccccc3CN3C(=O)c4ccccc4C3=O)n2)cc1,103% (inactive),94.8% (inactive),93.5% (inactive),90.8% (inactive),111% (inactive),97.5% (inactive),96.5% (inactive),103% (inactive),98.8% (inactive),82.3% (inactive)
CCN1CCN(C(=O)[C@]23CC[C@@H](C)[C@H](C)[C@@H]2C2=CC[C@@H]4[C@@]5(C)C/C(=C/c6cccnc6)C(=O)C(C)(C)[C@@H]5CC[C@@]4(C)[C@]2(C)CC3)CC1,-4.44% (active),-15.2% (active),32.6% (inactive),56.7% (inactive),26.7% (inactive),54.3% (inactive),50.9% (inactive),25.9% (inactive),25.2% (inactive),26.7% (inactive)
C#CC#CC#CC#CC#CC#CC#CC#CC[C@@H]1OC[C@@H](COC(=O)O[C@@H](C(=O)O[C@H]2C[C@@]3(O)[C@@H](OC(=O)c4ccccc4)[C@@H]4[C@]5(OC(C)=O)CO[C@@H]5C[C@H](O)[C@@]4(C)C(=O)[C@H](OC(C)=O)C(=C2C)C3(C)C)[C@@H](NC(=O)c2ccccc2)c2ccccc2)O1,3.63% (active),5.29% (active),94.7% (inactive),5.15% (active),83.9% (inactive),98.6% (inactive),19.3% (inactive),100% (inactive),94.1% (inactive),62.5% (inactive)
CN1CCN(c2ccc3nc4c(nc3c2C(F)(F)F)C(=O)c2ncccc2C4=O)CC1,-27.2% (active),27.6% (inactive),-10.9% (active),-90.4% (active),-91.1% (active),29.7% (inactive),-32.6% (active),-27.9% (active),-16% (active),10.1% (inactive)
